# Test results reported in the supplement of paper PMC10849652.
# About 7,900 targets were measured; listed, in parts, are those with a hit and a random draw of the rest. About 0.6% of all pairs of compound and target were hits. Unmarked numbers belong to inactive results.
# How the values were obtained:
# Assay in all cases: log2 fold change, soluble protein after heating vs DMSO (PISA); higher = thermal stabilisation; K562 cells, 10 uM, 30 min; active = over 0.2 and 3.5 SD of the protein, either way, in both replicates (recomputed)
# [1] = compound: C=CC(=O)N1CCC[C@@H](n2nc(-c3ccc(Oc4ccccc4)cc3)c3c(N)ncnc32)C1 [ibrutinib]
# Method in brief: (§1)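 Soluble protein was quantified by TMTpro 16plex LC-MS/MS after channel sums were equalised. It was obtained as the supernatant after 21,000xg for 90 min from pooled aliquots of K562 cells (2×10^6 cells/mL, 10 μM compound, 30 min) heated for 3 min across 48°C-58°C and extracted in PBS with 0.5% NP-40 at 4°C. Thermal stability values are relative to control samples and come from duplicates. They are given as log2 fold changes.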
# [2] = compound: CC(C)C1=C2N=C(C=C(N2N=C1)NCC3=CC=CC=C3)NCCCCCCN
# Method in brief: as §1
# [3] = compound: CC1=C(C(CC(=O)N1)C2=CC=C(C=C2)C(F)(F)F)C(=O)NC3=C(C=C4C(=C3)C=NN4)F
# Method in brief: as §1
# [4] = compound: CC1=C(C2=C(C=C1)C(=O)C3=CC=CC=C3N2CCCN)C
# Method in brief: as §1
# [5] = compound: C1COCCN1CCN2C3=CC=CC=C3N=C2NC(=O)C4=CC(=CC=C4)[N+](=O)[O-] [IRAK-1-4 Inhibitor I]
# Method in brief: as §1
# [6] = compound: CC(C)(O)CC(=O)NCCn1ccc2ncnc(Nc3ccc(Oc4cccc(C(F)(F)F)c4)c(Cl)c3)c21
# Method in brief: as §1
# [7] = compound: CC(C)N(C[C@H]1O[C@@H](n2cnc3c(N)ncnc32)[C@H](O)[C@@H]1O)[C@H]1C[C@@H](CCc2nc3cc(C(C)(C)C)ccc3[nH]2)C1 [pinometostat]
# Method in brief: as §1
# [8] = compound: CC(C)(C)Cn1c(N)nc2ccc(-c3[nH]c(C(C)(C)C)nc3-c3ccc(F)cc3)nc21 [ralimetinib]
# Method in brief: as §1
# [9] = compound: CC(C)C[C@@H](C=O)NC(=O)[C@H](CC(C)C)NC(=O)[C@H](CC(C)C)NC(=O)OCc1ccccc1
# Method in brief: as §1
# [10] = compound: CC(=O)c1cnc2ccc(-c3cc(Cl)c(O)c(Cl)c3)nc2c1N[C@H]1CC[C@H](CN(C)C)CC1
# Method in brief: as §1
# Sequence of UniProt O60784 (O60784 whole entry, looked up): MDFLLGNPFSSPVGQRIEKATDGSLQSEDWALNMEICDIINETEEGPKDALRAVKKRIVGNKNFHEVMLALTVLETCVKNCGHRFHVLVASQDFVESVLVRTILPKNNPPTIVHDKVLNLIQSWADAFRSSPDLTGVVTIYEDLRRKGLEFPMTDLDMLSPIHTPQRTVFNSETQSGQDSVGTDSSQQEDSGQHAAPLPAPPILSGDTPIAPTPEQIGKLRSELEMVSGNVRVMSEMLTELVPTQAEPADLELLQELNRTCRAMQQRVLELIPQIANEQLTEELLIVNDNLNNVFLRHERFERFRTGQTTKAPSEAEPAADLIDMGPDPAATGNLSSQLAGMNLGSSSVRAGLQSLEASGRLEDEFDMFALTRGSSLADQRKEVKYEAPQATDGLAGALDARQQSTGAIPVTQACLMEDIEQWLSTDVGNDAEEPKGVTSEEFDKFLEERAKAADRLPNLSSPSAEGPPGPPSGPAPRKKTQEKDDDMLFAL
# Sequence of UniProt Q16881 (Q16881 whole entry, looked up): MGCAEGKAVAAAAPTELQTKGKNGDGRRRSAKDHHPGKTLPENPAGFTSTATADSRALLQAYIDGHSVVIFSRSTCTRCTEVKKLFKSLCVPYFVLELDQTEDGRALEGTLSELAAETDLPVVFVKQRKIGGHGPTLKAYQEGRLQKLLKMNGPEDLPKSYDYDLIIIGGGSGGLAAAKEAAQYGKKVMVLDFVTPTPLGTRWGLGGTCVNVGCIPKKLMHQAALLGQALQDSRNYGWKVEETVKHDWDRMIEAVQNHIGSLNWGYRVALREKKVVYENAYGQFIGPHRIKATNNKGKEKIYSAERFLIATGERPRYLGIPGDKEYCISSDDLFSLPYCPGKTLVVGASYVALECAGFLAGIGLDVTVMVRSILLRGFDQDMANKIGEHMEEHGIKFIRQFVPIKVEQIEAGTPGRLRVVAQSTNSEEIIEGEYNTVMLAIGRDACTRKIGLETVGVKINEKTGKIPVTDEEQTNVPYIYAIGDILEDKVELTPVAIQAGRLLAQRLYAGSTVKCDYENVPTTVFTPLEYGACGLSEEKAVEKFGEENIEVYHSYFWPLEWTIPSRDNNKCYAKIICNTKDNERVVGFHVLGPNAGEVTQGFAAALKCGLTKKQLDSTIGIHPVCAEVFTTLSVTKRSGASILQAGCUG
# Sequence of UniProt P36406 (P36406 whole entry, looked up): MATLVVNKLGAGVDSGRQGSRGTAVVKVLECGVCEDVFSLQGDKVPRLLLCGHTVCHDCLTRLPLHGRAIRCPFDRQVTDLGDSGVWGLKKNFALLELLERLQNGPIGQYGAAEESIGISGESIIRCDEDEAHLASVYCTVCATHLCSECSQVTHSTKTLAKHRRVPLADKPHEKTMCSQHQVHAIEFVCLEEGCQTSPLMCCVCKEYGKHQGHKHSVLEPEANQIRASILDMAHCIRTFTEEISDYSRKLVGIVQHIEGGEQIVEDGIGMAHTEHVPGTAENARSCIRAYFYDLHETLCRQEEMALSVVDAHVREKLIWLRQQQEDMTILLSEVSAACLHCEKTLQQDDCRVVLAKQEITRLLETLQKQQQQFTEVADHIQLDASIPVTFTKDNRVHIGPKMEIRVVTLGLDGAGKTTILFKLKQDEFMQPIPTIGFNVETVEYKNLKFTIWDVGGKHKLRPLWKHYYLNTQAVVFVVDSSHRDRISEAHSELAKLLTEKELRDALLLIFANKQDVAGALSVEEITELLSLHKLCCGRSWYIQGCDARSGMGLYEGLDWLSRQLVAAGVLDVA
# Sequence of UniProt P61960 (P61960 whole entry, looked up): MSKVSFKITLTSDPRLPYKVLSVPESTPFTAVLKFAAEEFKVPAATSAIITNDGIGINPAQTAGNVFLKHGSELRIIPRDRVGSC
# Sequence of UniProt O00124 (O00124 whole entry, looked up): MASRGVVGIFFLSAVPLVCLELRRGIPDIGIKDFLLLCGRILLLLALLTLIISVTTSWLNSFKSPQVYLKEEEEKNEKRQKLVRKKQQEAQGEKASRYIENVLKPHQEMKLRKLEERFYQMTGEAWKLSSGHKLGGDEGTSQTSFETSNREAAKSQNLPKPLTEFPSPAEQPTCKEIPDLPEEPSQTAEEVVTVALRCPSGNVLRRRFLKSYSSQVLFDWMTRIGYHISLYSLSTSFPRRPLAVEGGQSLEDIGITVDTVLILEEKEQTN
# Sequence of UniProt Q15906 (Q15906 whole entry, looked up): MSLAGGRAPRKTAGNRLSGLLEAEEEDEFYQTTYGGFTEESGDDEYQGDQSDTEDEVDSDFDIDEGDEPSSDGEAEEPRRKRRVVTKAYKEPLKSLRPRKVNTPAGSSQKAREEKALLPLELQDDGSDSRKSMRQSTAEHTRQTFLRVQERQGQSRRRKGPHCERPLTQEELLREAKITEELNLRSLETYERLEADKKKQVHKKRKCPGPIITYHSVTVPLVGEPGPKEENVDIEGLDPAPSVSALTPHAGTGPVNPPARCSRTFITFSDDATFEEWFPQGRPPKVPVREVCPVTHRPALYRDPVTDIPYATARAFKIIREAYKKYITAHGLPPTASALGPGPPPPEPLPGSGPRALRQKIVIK
# Sequence of UniProt Q629K1 (Q629K1 whole entry, looked up): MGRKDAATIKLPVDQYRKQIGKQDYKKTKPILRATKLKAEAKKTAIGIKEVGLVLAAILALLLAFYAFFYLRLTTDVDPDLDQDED
# Sequence of UniProt P98170 (P98170 whole entry, looked up): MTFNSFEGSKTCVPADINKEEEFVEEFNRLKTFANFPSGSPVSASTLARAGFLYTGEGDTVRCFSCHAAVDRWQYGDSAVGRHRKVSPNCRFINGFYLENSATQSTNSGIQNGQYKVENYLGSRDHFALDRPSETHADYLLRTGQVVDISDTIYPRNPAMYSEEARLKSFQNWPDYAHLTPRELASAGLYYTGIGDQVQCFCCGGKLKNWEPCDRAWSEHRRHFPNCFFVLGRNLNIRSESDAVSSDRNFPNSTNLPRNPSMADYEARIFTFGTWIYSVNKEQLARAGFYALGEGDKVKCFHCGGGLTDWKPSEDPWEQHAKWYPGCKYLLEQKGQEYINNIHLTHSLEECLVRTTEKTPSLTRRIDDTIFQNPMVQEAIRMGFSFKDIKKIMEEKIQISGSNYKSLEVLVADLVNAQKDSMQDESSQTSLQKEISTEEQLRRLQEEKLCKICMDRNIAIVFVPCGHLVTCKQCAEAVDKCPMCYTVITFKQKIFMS
# Sequence of UniProt P18887 (P18887 whole entry, looked up): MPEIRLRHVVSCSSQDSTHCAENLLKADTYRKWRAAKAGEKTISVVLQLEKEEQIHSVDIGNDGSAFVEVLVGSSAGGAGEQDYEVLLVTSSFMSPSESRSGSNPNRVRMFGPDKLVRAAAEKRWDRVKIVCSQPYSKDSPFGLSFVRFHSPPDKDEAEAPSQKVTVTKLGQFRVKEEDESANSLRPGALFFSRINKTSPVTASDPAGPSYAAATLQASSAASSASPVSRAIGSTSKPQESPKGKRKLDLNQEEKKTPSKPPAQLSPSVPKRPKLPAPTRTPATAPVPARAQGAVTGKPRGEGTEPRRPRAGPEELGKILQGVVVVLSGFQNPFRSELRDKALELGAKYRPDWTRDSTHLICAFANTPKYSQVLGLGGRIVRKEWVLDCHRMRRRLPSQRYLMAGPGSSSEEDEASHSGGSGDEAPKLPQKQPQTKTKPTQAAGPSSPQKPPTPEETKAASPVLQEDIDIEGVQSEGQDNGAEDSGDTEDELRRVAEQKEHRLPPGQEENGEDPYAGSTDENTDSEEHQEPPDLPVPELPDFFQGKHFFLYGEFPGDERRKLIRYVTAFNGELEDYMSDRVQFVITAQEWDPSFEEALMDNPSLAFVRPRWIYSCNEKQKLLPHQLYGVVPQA
# Sequence of UniProt P51668 (P51668 whole entry, looked up): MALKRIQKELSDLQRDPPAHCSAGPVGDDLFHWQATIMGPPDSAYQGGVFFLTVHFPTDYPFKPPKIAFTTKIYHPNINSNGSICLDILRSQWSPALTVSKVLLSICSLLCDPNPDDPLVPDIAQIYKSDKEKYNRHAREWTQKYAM
# Sequence of UniProt Q9HCN3 (Q9HCN3 whole entry, looked up): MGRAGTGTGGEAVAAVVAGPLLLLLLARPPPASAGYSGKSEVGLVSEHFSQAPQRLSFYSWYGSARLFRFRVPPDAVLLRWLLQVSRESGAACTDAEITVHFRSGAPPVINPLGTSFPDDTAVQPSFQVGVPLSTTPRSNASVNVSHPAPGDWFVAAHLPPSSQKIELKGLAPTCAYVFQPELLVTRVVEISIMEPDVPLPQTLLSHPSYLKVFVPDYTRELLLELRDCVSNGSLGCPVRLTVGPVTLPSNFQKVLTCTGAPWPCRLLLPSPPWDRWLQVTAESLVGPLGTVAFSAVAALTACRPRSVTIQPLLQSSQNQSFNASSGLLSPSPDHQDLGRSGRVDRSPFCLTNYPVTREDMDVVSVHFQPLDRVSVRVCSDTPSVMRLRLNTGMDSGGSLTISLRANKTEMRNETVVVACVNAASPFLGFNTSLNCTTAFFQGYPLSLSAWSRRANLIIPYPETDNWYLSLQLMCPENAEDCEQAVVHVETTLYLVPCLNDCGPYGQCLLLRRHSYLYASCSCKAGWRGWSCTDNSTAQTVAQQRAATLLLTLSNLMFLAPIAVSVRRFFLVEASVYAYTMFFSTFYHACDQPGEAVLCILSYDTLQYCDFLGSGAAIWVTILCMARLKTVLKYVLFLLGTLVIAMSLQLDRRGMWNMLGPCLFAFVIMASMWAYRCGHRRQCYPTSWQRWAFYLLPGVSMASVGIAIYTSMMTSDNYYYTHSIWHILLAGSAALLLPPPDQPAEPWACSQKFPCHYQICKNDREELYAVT
# Sequence of UniProt Q86TN4 (Q86TN4 whole entry, looked up): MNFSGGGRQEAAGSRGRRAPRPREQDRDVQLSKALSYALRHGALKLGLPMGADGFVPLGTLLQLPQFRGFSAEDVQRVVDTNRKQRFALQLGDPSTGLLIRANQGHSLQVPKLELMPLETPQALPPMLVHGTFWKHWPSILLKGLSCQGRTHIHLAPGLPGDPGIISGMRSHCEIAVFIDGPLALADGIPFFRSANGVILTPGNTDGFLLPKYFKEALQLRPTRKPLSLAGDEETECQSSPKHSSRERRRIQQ
Target,log2 fold change [1],log2 fold change [2],log2 fold change [3],log2 fold change [4],log2 fold change [5],log2 fold change [6],log2 fold change [7],log2 fold change [8],log2 fold change [9],log2 fold change [10]
UBAP2L (UniProt F8W726),0.017,-0.002,0.145,0.136,,,,,,
"WDR46, A0A0G2JJL1",0.054,0.003,0.005,-0.353,-0.153,0.269,0.325,,,
TTC26,0.035,,,0.062,,,,0.204,-0.211,
XAB2 (UniProt Q9HCS7),,,,,-0.036,-0.138,0.181,0.14,-0.041,
UBE2D1 (UniProt P51668),0.007,-0.203,0.028,0.117,,,,0.003,-0.058,0.005
TUT4 (UniProt Q5TAX3),-0.029,-0.219,0.158,0.104,0.078,0,0.059,0.07,0.086,
TRIM23 (UniProt P36406),0.072,0.146,-0.044,0.242,0.064,,-0.024,-0.034,-0.019,
XIAP (UniProt P98170),-0.076,-0.05,0,-0.002,,-0.157,,,,-0.105
WARS1 (UniProt G3V227),0.03,,,-0.048,,0.259,,,,-0.022
VPS72 isoform 2 (UniProt Q15906),0.119,0.133,-0.092,-0.473 (active),,-0.177,,-0.122,-0.117,0.033
TRIM5 (UniProt Q9C035),,-0.176,,0.047,,-0.045,,0.094,0.391,0
TMEM268 isoform 3 (UniProt Q5VZI3),0.036,-0.095,-0.033,0.014,,-0.334,,-0.056,-0.016,-0.042
TSPAN13 (UniProt O95857),0.175,-0.198,0.113,0.065,,0.151,,-0.149,0.018,
TMEM104 (UniProt Q8NE00),,-0.473 (active),0.126,,-0.039,0.009,-0.106,-0.09,0.082,0.038
VDAC1 (UniProt P21796),,0.058,-0.009,-0.016,0.07,0.021,-0.032,-0.035,-0.039,0.02
TOM1 (UniProt O60784),0.093,-0.22,,-0.236,0.058,-0.087,-0.032,,,
WARS1 (UniProt G3V3P2),-0.036,,,,,,,,,
TMEM8A (UniProt Q9HCN3),0.06,-0.445 (active),0.007,0.044,,,,-0.131,-0.036,
UFM1 isoform 2 (UniProt P61960),0.025,-0.013,0.026,0.035,,0.018,,,,0.052

Target,log2 fold change [1],log2 fold change [2],log2 fold change [3],log2 fold change [4],log2 fold change [5],log2 fold change [6],log2 fold change [7],log2 fold change [8],log2 fold change [9],log2 fold change [10]
WARS1 (UniProt G3V339),,,,,,0.044,,,,
TMEM219 (UniProt Q86XT9),0.115,0.007,0.031,-0.134,,-0.015,,,,0.083
XRCC1 (UniProt P18887),,-0.066,,-0.047,0.13,-0.368,0.41,-0.115,0.432,0.027
WDR4 isoform 3 (UniProt P57081),-0.157,,,,,-0.126,,,,
UBXN8 (UniProt O00124),0.077,,,0.259,,0.138,,0.211,-0.227,0.039
UTP20 (UniProt O75691),,0.081,,0,,-0.172,,,,
UBE2J2 isoform 3 (UniProt Q8N2K1),0.086,-0.185,,0.02,,-0.019,,,,-0.017
TUBA4A (UniProt C9JJQ8),-0.076,,,-0.042,-0.203,,-0.121,,,
WARS1 (UniProt G3V5U1),-0.158,,,,0.01,0.156,0.031,,,
UBXN10 (UniProt Q96LJ8),0.054,-0.017,0.026,0.085,0.027,-0.145,0.058,-0.045,0.038,
TRPT1 isoform 4 (UniProt Q86TN4),,-0.054,,,0.11,,0.033,0.011,0.074,-0.057
TRIQK (UniProt Q629K1),0.007,,,0.114,-0.059,-0.054,0.104,-0.011,-0.004,
TOM1L2 (UniProt Q6ZVM7),,0.049,-0.012,,-0.049,-0.089,0.036,,,-0.031
VDAC1 (UniProt C9JI87),,0.009,0.21,,,-0.052,,-0.506,-0.013,-0.091
TXNRD1 isoform 7 (UniProt Q16881),-0.209,-0.01,,,,-0.069,,,,
TVP23C (UniProt Q96ET8),,0.011,,0.037,,,,,,0.021
ULBP1 (UniProt Q9BZM6),,0.112,,0.009,,-0.132,,-0.058,0.006,-0.038
USP48 (UniProt Q86UV5),-0.07,-0.246,0.05,,,,,,,
